Sampled rows, rich in hits. Any-hit rate of the full collection: about 2.8%.
PG9 binder = binders of HIV-1 gp120 antibody PG9, primary screen, biochemical, TR-FRET. HIV-1 gp120 / PG9 antibody interaction. TR-FRET gp120-PG9 antibody binding. inhibition, % at 6.7 µM. 0.43% of 360,000 active. AID 624416, 2012; in the data active means inhibition above about 8.5%
KLK7 zymogen act = proKLK7 zymogen activators, primary screen, biochemical, fluorescence intensity; activation, % at 7 µM; purified proKLK7, EDANS-DABCYL substrate fluorescence; 100% is mature enzyme control, 0% vehicle; AID 652039, 2013; 0.9% of 370,000 active;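 active means activation above the mean of all tested compounds plus 3 SD, computed per campaign excluding outliers beyond control limits, cut at about 13% in these data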
GASC-1 inh = inhibitors of GASC-1 histone demethylase, primary screen, biochemical, fluorescence, DELFIA europium | Lysine-specific demethylase 4C (Homo sapiens), Q9H3R0 | GST-JMJD2C(1-420) H3K9me3 demethylation | inhibition, % at 2.35 µM | 0.069% of 330,000 active | AID 2099, 2009;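 active means more than half of a compound's replicate wells show inhibition beyond 50%, single wells judged on their own value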;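 further: signal counts dimethyl H3K9 product captured on neutravidin plate; 0% = median of DMSO wells and 100% = 0.3 times that DMSO median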
PP1 counter = PP1-alpha phosphatase inhibitors, primary screen, counter-screen for PP5 inhibitor project, biochemical, fluorescence, OMFP substrate, single point. 0.9% of 320,000 active. purified PP1alpha. Serine/threonine-protein phosphatase PP1-alpha catalytic subunit (Homo sapiens), P62136. inhibition, % at 6.7 µM. AID 2235, 2010;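 active means inhibition above the mean inhibition of all tested compounds plus 3 SD, computed separately for each screening campaign, cut at about 15% in these data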
Rev-erbA mod = modulators of Rev-erb alpha DNA binding, primary screen, biochemical, FITC-DNA, fluorescence polarization, uHTS; Rev-erbα–FITC-DNA binding, 90 min; activity, % at 10 µM; 0.79% of 370,000 active; AID 1259318, 2017;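 active means activity above about 14%, limit read from the data; passing the limit was not always enough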;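 further: 0% = DMSO wells with 35 nM protein and 100% = DMSO wells with 750 nM protein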
Target sequence (P20393 whole entry, looked up): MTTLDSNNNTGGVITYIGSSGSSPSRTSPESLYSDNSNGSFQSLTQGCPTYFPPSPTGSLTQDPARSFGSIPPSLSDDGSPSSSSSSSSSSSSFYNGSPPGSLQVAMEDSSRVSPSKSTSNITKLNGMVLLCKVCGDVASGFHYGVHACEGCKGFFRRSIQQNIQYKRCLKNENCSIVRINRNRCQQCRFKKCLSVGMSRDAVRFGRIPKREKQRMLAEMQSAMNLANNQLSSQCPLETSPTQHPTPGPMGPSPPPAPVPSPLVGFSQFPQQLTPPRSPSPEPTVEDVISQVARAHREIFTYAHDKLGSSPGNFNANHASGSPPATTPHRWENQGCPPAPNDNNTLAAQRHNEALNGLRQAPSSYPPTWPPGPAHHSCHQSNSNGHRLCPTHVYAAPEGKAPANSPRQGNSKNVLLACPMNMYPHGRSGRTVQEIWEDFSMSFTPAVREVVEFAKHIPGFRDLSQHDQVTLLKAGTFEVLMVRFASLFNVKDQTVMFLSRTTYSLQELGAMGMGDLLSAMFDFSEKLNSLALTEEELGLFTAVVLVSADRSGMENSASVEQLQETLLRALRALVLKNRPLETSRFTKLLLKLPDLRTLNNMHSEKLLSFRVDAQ
PP5 primary = PP5 phosphatase inhibitors, primary screen, biochemical, fluorescence; Serine/threonine-protein phosphatase 5 (Homo sapiens), P53041; 0.18% of 320,000 active; inhibition, % at 6.7 µM; purified PP5c, OMFP substrate fluorescence;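 active means inhibition above the campaign's mean inhibition across all tested compounds plus 3 SD, cut at about 9.5% in these data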;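 further: 0% = DMSO only and 100% = 100 µM cantharidin control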
PP1 inh confirm = PP1 phosphatase inhibitors, confirmation, biochemical, fluorescence, OMFP substrate, triplicate | purified PP1alpha | inhibition, % at 6.7 µM | AID 2358, 2010 | shares compounds with PP1 counter | 52% of 1,900 active;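 active means mean PP1 inhibition above a set limit taken from the earlier primary screen, cut at about 15% in these data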
PP5 inh counter = PP5 phosphatase inhibition by PP1 hits, confirmation, counter-screen for PP1 inhibitor project, biochemical, fluorescence, triplicate; shares compounds with PP1 counter; purified PP5c, OMFP fluorescence; inhibition, % at 6.7 µM; AID 2360, 2010; 4% of 1,900 active;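 active means mean PP5 inhibition over triplicate wells above about 9.5% taken from the earlier PP1 screen, limit read from the data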
* hit, by the source's call; / = not tested or not shown.

SMILES	PG9 binder	KLK7 zymogen act	GASC-1 inh	PP1 counter	Rev-erbA mod	PP5 primary	PP1 inh confirm	PP5 inh counter
COc1ccc(CNC(=S)Nc2cc(OC)ccc2OC)cc1	-1.4	0.0	-4.4	62.9*	5.0	1.7	-2.9	-5.4
CCCC[C@H](C(=O)N(CC)c1ccccc1)[C@@H](O)c1ccc(Cl)cc1	/	0.8	/	/	2.6	/	/	/
CCCc1cc(-c2ccc3c(c2)COc2c4ccccc4nn2-3)on1	1.6	-1.0	-0.9	18.3*	-13.9	2.3	19.4*	-1.0
CC1Cc2cc(/C(O)=C3/C(=O)C(=O)N(CCCn4ccnc4)C3c3ccc(Br)cc3)ccc2O1 (stereo not drawn)	2.3	-0.3	-11.9	26.3*	0.7	1.2	31.3*	1.0
COc1ncccc1C(=O)N1CCCC(N2CCN(c3cccc(Cl)c3)CC2)C1 (stereo not drawn)	-1.0	0.5	-1.6	49.4*	3.0	1.9	-7.4	-6.5
C#CCn1c(=NC(=O)c2cc(-c3cccs3)nc3ccccc23)sc2cc(S(N)(=O)=O)ccc21	-1.2	-1.7	9.3	20.3*	4.4	3.5	4.0	-0.5
CC(C)(C)NC(=O)N1CCN(c2nc(-c3ccccc3)ns2)CC1	-1.9	0.3	-11.2	52.7*	-4.3	1.2	0.4	-1.7
COc1ccc(NC(=O)c2sc(-c3ccccc3)nc2C)c(OC)c1	-0.6	-175.7	-7.0	-2.6	8.3	-3.0	/	/
O=C(N/N=C/c1ccncc1)c1cccc(N/N=C/c2ccncc2)c1	-7.9	0.8	24.1	-2.8	7.1	0.7	/	/
Oc1ccccc1Nc1nc(NCc2ccco2)c2ccccc2n1	0.8	0.6	0.0	7.0	-3.0	5.8	/	/
CCc1cc2c(=O)c(-c3nc4ccccc4n3C)coc2c(CN2CCOCC2)c1O	-0.4	2.5	-8.5	-0.5	-1.9	-0.8	/	/
O=C1CC(=O)C(n2cncn2)C(c2cccc(Cl)c2)C1 (stereo not drawn)	0.6	0.1	14.1	22.2*	4.9	1.7	-5.9	-5.5
O=c1c(N2CCOCC2)coc2ccccc12	-2.9	0.0	11.6	0.7	-1.4	2.2	/	/
O=S(=O)(Nc1nc2ccccc2nc1Nc1cccc(S(=O)(=O)N2CCCCC2)c1)c1ccccc1	1.9	-0.2	4.8	25.4*	0.7	9.8*	19.6*	3.9
O=C1CCCC2=C1C(c1cccc(Br)c1)n1nc(-c3ccco3)nc1N2 (stereo not drawn)	0.0	12.0	-1.2	6.2	-4.4	1.9	/	/
O=C(Nc1nc(-c2ccc(-c3ccccc3)cc2)cs1)C1=COCCO1	-0.8	-0.3	-3.2	20.8*	-5.4	0.8	34.1*	-3.5
CCCC[C@H](C)C[C@H](O)/C=C/[C@H]1[C@H](O)CC(=O)[C@@H]1CCCC/C=C/C(=O)O	/	/	/	/	-3.8	/	/	/
COc1ccc(C2=NN(C(=O)c3cccs3)C(c3ccccc3O)C2)cc1 (stereo not drawn)	-1.0	-48.8	7.7	27.2*	4.1	2.0	18.8*	-4.6
N#CC1CCN(C(=O)c2ccc3c(Cl)c4c(nc3c2)CCCC4)CC1	0.3	0.3	2.7	22.8*	-0.6	1.7	-0.6	-4.1
Cc1ccccc1OCCCN1C(=O)C(=O)c2cccc(C)c21	-2.6	-0.4	-10.4	21.5*	6.3	1.3	11.1	1.6
COP1(=O)CCOCC[C@H](CC(C)C)NC(=O)[C@H](CC(C)C)N1 (stereo partly drawn)	/	/	/	/	-2.9	/	/	/
O=C(Nc1nc(-c2ccccn2)cs1)c1ccc(S(=O)(=O)N2CCCCC2)cc1	/	/	50.9	29.4*	/	4.3	26.8*	-1.3
O=c1cc(-c2ccc(C3CCCCC3)cc2)[nH][nH]1	-1.0	0.3	4.2	18.5*	5.7	2.7	-1.8	-3.6
O=C(Cc1ccccc1Cl)NCCN1C(=O)C2C3C=CC(C3)C2C1=O (stereo not drawn)	/	-0.4	/	/	-8.2	/	/	/
O=C(Cn1cc[n+](CC(=O)c2ccc(Cl)cc2Cl)c1)c1ccc(Cl)cc1Cl	1.7	0.6	17.2	17.6*	5.8	-2.5	-11.3	-2.1
SMILES	PG9 binder	KLK7 zymogen act	GASC-1 inh	PP1 counter	Rev-erbA mod	PP5 primary	PP1 inh confirm	PP5 inh counter
CCOC(=O)C1(Cc2cccc(Cl)c2)CCCN(C(=O)CN2C(=O)CSC2=O)C1 (stereo not drawn)	-1.5	-0.3	-10.8	18.9*	-1.7	1.3	-2.9	-5.3
COc1cccc(C2NC(=S)N(Cc3ccc(Br)cc3)C(C)=C2C(C)=O)c1 (stereo not drawn)	-2.4	0.4	/	/	-6.5	/	/	/
C[C@H]1COc2cccc(N3CCCC3)c2S(=O)(=O)N1	-0.3	0.2	/	/	-4.6	/	/	/
C=CC[C@@]1(c2ccccc2)Oc2ccccc2-c2nc3ccccc3nc21	/	-14.5	/	/	6.5	/	/	/
O=C(CSc1nc2ccccc2nc1N1CCOCC1)N1CCN(c2cccc(C(F)(F)F)c2)CC1	/	-0.6	/	/	-3.5	/	/	/
CCOC(=O)c1sc(N2C(=O)C(O)=C(C(=O)c3ccco3)C2c2ccc([N+](=O)[O-])cc2)nc1C (stereo not drawn)	-0.2	-0.2	14.3	41.1*	-3.7	4.8	35.7*	2.1
Cc1cc(Cl)ccc1NC(=S)NCCC(c1ccccc1)c1ccccc1	-0.5	0.2	-9.0	18.1*	2.9	-1.0	-1.7	0.7
Cc1sc2nc(CN3CCCC3)nc(N3CCN(S(=O)(=O)c4cccc(F)c4)CC3)c2c1C	1.1	-2.1	/	18.6*	5.3	2.5	3.0	-1.7
COc1ccc(/C=C/S(=O)(=O)NCC(C)C)c(CNC(=O)OC(C)(C)C)c1	/	-0.2	/	/	0.1	/	/	/
Cc1nc(-c2ccccn2)nc(SCC(=O)c2ccc(F)cc2)c1Cl	1.4	-0.2	9.2	27.2*	0.8	3.2	40.8*	-3.4
COc1ccc(C(=O)Nc2ccc(NC(=O)c3cccc(F)c3)cn2)cc1	2.5	-0.6	-5.5	6.7	1.0	-0.3	/	/
C[C@@H]1C[C@H]2[C@@H]3CCC4=CC(=O)C=C[C@]4(C)[C@@]3(Cl)[C@@H](O)C[C@]2(C)[C@@]1(OC(=O)c1ccco1)C(=O)CCl	-2.7	0.5	7.9	23.1*	4.0	2.7	26.6*	-6.1
O=C(Nc1ccc(N2CCCC2)cc1)c1cc(Br)ccc1Cl	3.5	-0.7	2.5	33.1*	3.4	1.1	0.1	-1.5
COc1ccc(C(=O)NCc2ccc(-c3nc4ccccc4s3)cc2)cc1	-1.0	-0.5	-38.2	20.0*	1.4	0.2	25.0*	-2.1
CCc1nnn2c1Cn1c3ccccc3c(=O)n1[C@@H](C)C2	/	1.9	/	/	2.2	/	/	/
Cc1[nH][nH]c(=O)c1C(c1c(C)[nH][nH]c1=O)c1cn(Cc2ccc(Cl)c(Cl)c2)c2ccccc12	-1.9	-0.3	12.3	18.1*	-3.9	1.6	17.3*	24.2*

Screening results: PubChem, several laboratories
